Laboratory results reported in PubChem BioAssay (NCI).
This is part of a sample that, as a whole, favours compounds with a hit. Of some 83,000 tested, about 20% had one in any assay.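 Percent growth is the endpoint: 0 to 100 indicates growth inhibition (40 means 60% inhibition), 0 means no net growth, and negative values indicate cell death.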 A number with no mark means an inactive call. Active and inactive are the calls of the source. The calls were made as follows: active = growth percent below 10; inactive = the rest.

Legend:
Assay in all cases: NCI-60 one-dose screen, 48 h (100 = growth as untreated, 0 = no growth, -100 = all killed)
Conditions in all cases: 10 µM unless noted
[1] = test system: EKVX NSCLC
[2] = test system: UO-31 renal
[3] = test system: TK-10 renal
[4] = test system: ACHN renal
[5] = test system: CAKI-1 renal
[6] = test system: A498 renal
[7] = test system: CCRF-CEM leukemia
[8] = test system: MOLT-4 leukemia
[9] = test system: SN12C renal

SMILES	growth [1]	growth [2]	growth [3]	growth [4]	growth [5]	growth [6]	growth [7]	growth [8]	growth [9]
O=C1CSC(c2ccc(O)cc2)N1c1nnc(Cn2cnnc2)o1 (centres undefined)	99.1%	91.9%	131%	108%	79.4%	99.9%	49.1%	58.7%	–
Cc1nc(Nc2ccc(NC(=S)Nc3ccccc3)cc2)nc2nc(Nc3cccc(Cl)c3)[nH]c(=O)c12	119%	96.4%	142%	–	–	91.3%	81.2%	64.9%	97.4%
CCN(CC)c1ccc(Nc2ccc(CC(=O)c3ccccc3)cc2)cc1	76.4%	71.5%	107%	–	–	99.7%	95.9%	102%	95.3%
CCc1cc(Cc2cc(CC)cc(C(C)(C)C)c2O)c(O)c(C(C)(C)C)c1	17.7%	30.4%	–	13.1%	19.6%	63.7%	12.9%	14.4%	19.1%
CCCCCCCCn1cc(C2=C(c3coc4ccc(OC)cc34)C(=O)NC2=O)c2ccccc21	102%	85.7%	97.6%	103%	99.7%	–	99%	125%	102%
O=C1Nc2ccccc2SC1C1SC(=S)N(Cc2ccccc2)C1=O (centres undefined)	105%	73.1%	–	108%	78.2%	109%	51.1%	67.3%	–
O=C1CSC(c2ccccc2O)N1c1nnc(Cn2cnnc2)o1 (centres undefined)	81.8%	46.7%	145%	89.4%	71.3%	106%	23%	61.5%	–
CCNCCNc1cc(-c2ccc(C(F)(F)F)cc2)c(C#N)c2nc3cc(Cl)c(Cl)cc3n12	-94.2% (active)	–	-94.7% (active)	–	-91.5% (active)	-40.5% (active)	-48.4% (active)	-56.8% (active)	-70.9% (active)
CCNCCNc1cc(-c2cccc(C(F)(F)F)c2)c(C#N)c2nc3ccccc3n12	-89.5% (active)	-81.8% (active)	-92.9% (active)	-100% (active)	-70.8% (active)	81.4%	-12.3% (active)	-33.2% (active)	–
COc1cc2c(cc1OC)-c1ccc3cc4c(cc3c1N(CCN1CCCC1)C2)OCO4	36.3%	–	–	–	–	-2.77% (active)	-5.95% (active)	2.96% (active)	–
COc1cc(NC(=O)c2cccc(-c3cc(=O)c4c(OC)c(OC)c(OC)cc4o3)c2)cc(OC)c1OC	–	20.9%	69.4%	56.7%	40.6%	57.4%	31.3%	10.4%	45.9%
Clc1ccc(/C=C/c2nc(Nc3ccc(Cl)cc3)c3ccccc3n2)cc1	90.5%	70%	121%	105%	90.1%	94.9%	102%	–	–
COc1ccc(-c2cc(-c3cc(OC)ccc3O)[nH]c(=O)c2C#N)cc1	96%	44.1%	76.1%	81%	77.6%	37.5%	46.3%	32%	–
COC(=O)CCCNC(=O)C(=O)c1c(O)c(O)c(C(C)C)c2cc(C)c(-c3c(C)cc4c(C(C)C)c(O)c(O)c(C(=O)C(=O)NCCCC(=O)OC)c4c3O)c(O)c12	2.47% (active)	-5.61% (active)	–	3.45% (active)	32.7%	-7.28% (active)	16.1%	–	16.6%
COC1=CC(c2ccc[nH]2)=N/C1=C\c1[nH]c(C)c(C(=O)OCCn2cc(CCC[C@@H]3Cc4cc(O)ccc4C4CC[C@]5(C)[C@@H](O)CC[C@H]5C43)nn2)c1C (some centres undefined)	–	44.7%	96.9%	66.5%	46.4%	49.6%	36.8%	62.1%	–
C=C(C)[C@@H]1CC[C@]2(CN)CC[C@]3(C)[C@H](CC[C@@H]4[C@@]5(C)CCC(N)[C@@](C)(CO)[C@@H]5CC[C@]43C)[C@@H]12 (some centres undefined)	21.3%	65.8%	–	-77.7% (active)	-15.7% (active)	81.4%	-44.8% (active)	–	-69.3% (active)
Clc1ccc2c(NCCCN3CCN(c4nc(N5CCOCC5)nc5ccccc45)CC3)ccnc2c1	26.4%	-85.9% (active)	-38% (active)	-29.1% (active)	15.3%	71.2%	4.4% (active)	–	–
[2H]c1nc(Nc2ncc(F)c(-c3cc(F)c4nc(C)n(C(C)C)c4c3)n2)c([2H])c([2H])c1CN1CCN(C([2H])([2H])C([2H])([2H])[2H])CC1	51.7%	23.2%	21.6%	–	–	44.3%	35.2%	21.1%	54.3%
CCOC(=O)C1=C(C)NC(SCc2nnc(-c3ccc(Cl)cc3)o2)=NC1c1ccc(Cl)cc1Cl (centres undefined)	77.2%	37.2%	79.4%	57.7%	–	77.7%	–	–	65.4%
O=C(C[C@@]1(O)C(=O)Nc2c(Cl)ccc(Cl)c21)c1ccc(C2CC2)cc1	46.5%	–	70.4%	39.6%	34.4%	-32.7% (active)	15.9%	18.9%	32.2%
CN1CCN(CCCOc2ccc3nc(Nc4cc(Cl)cc(Cl)c4)ccc3c2)CC1	-21.5% (active)	-87.6% (active)	-79.7% (active)	-98.8% (active)	-32.6% (active)	-18.6% (active)	-52.5% (active)	-67.8% (active)	–
CNC(=O)c1cc(Oc2ccc3nc(NC(=O)Nc4cc(C(F)(F)F)cc(C(F)(F)F)c4)sc3c2)ccn1	-18.7% (active)	-69.9% (active)	-54.8% (active)	–	-17.6% (active)	-58.8% (active)	7.33% (active)	0.825% (active)	-18.7% (active)
O=C(Nc1ccccc1Cl)OCCN1CCOCC1	104%	92.4%	92.8%	–	–	129%	86%	92.3%	98%
O=C1CSC(c2ccccc2Cl)N1c1nnc(Cn2cnnc2)o1 (centres undefined)	60.7%	66.4%	91.1%	73.6%	–	75.5%	–	20.2%	82%
Cn1c(NCCc2ccc(O)c(O)c2)nc2c1c(=O)n(Cc1ccc(Cl)cc1)c(=O)n2C	84.8%	–	69.9%	39.5%	38.7%	86.2%	12.8%	–	–
CCc1nc2ccccc2[nH]1	112%	80.1%	118%	–	109%	96.1%	98.8%	97.5%	95.6%
Nc1nc(N)c(-c2ccc(Cl)cc2)c(/C=C/c2ccc([N+](=O)[O-])cc2)n1	–	41.7%	109%	–	86.3%	-3.32% (active)	34.8%	27.6%	93.6%
CCCCS(=O)(=O)Oc1ccc(-c2nc(C)c(C(=O)OCC)s2)cc1C=O	92.1%	57.7%	68.8%	62.7%	63.7%	77.5%	15.3%	32.1%	–
Fc1ccc(Nc2ccc3cc(OCCCN4CCOCC4)ccc3n2)cc1F	61.2%	19.5%	66.6%	–	70.7%	36.8%	75.4%	61.9%	68.4%
N[C@H]1CCC[C@@H]1NCCCCN1C(=O)c2cccc3cccc(c23)C1=O	84.6%	60.3%	65.8%	44.9%	84.4%	40.5%	84.5%	20.2%	–
